# Bioassay records as filed in PubChem.
# Only some compounds are listed: those with a hit (about 2% of all), similar ones and a draw of the others.
# SKKanGAS inh: S. pyogenes SKKanGAS growth inhibitors in kanamycin, primary screen, streptokinase expression inhibitor project, SKKanGAS strain, BacTiter-Glo luminescence | 6 h | inhibition, % at 7.5 µM | 300,000 tested, 1.3% active | AID 1662, 2009;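 active means mean replicate score, as percent of positive control median, at least 50; inconclusive means mean below 50 but one replicate at or above 50; inactive means mean and every replicate below 50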;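 further: strain carries kanamycin resistance gene driven by streptokinase promoter and grows in 40 µg/ml kanamycin; loss of luminescence reflects streptokinase promoter inhibition or plain growth inhibition; 0% = median of DMSO wells and 100% = positive control at its reference dose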
# Platelet DG rel: inhibitors of platelet dense granule secretion, primary screen, cell-based, MLPCN, human platelets; 300,000 tested, 0.22% active; inhibition, %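 (compounds screened at 7.5 µM in platelet-rich plasma)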; human platelet-rich plasma, SFLLRN dense granule ATP release, luminescence;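 active means mean replicate score, as percent of positive control, at or above 50; inconclusive means mean below 50 but at least one replicate at or above 50; inactive means mean and every replicate below 50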
# Calb FLC: C. albicans growth inhibition with fluconazole, primary screen, CaCi-2 strain, Alamar Blue fluorescence | C. albicans CaCi-2 (fluconazole-resistant clinical isolate) + fluconazole, 48 h | 300,000 tested, 0.57% active | growth inhibition, % (concentration not given with the values);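 active means growth inhibition above about 58% in most replicates, limit read from the data, passing the limit was not always enough; inconclusive means exactly half the replicates above a set limit; inactive means most replicates below a set limit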;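 further: all wells also contain fluconazole at 8 µg/ml as a sub-toxic cotreatment; 0% = median of DMSO wells and 100% = median of geldanamycin control wells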
# Yeast superoxide: reduction of superoxide in aged yeast, primary screen, HTS. S. cerevisiae aged cells, superoxide DHE fluorescence; active compounds read low. superoxide response (% of plate mean), % at 10 µM. 330,000 tested, 0.18% active;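 active means superoxide response under a set limit, about three screen SD below normal, cut at about 65% in these data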;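 further: yeast aged for seven days with compound at 30 °C before DHE staining; 100% = average MFI of all compound-treated wells on the plate with controls excluded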
# PolyA inhibitor: polyadenylation inhibitors in yeast reporter cells, primary screen, luminescence, S. cerevisiae; S. cerevisiae SKY197-pL101 polyadenylation reporter, beta-gal luminescence; efflux-impaired pdr1/pdr3 knockout yeast; score 100 = 6 SD above DMSO; AID 1875, 2009; 300,000 tested, 0.02% active; activity score, % at 12 µM;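 active means lowest replicate activity score at least 50, where 100 means six control SD above control mean; inconclusive means lowest score under 50 but half or more replicates reach 50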;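 further: yeast exposed to compound for 9 h at 30 °C; higher score means more reporter readthrough which indicates perturbed polyadenylation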
# * marks the source's active call; other numbers are inactive results; ? = inconclusive; . = no result shown.
SMILES,SKKanGAS inh,Platelet DG rel,Calb FLC,Yeast superoxide,PolyA inhibitor
Cc1ccc(C(=O)Nc2ccc3c(c2)OCO3)cc1NC(=O)c1ccco1,2.8,-1.1,1.7,95.1,-2.5
Cc1onc(-c2c(F)cccc2Cl)c1C(=O)Nc1cccc(S(=O)(=O)NC2=NCCC2)c1,1.1,12.7,-10.2,89.1,9.0
COc1ccc(OCC(=O)Nc2nccs2)cc1,6.9,22.4,0.7,103.6,3.8
O=C(Nc1cccc(O)c1)c1noc2c1CCCCC2,11.3,63.8*,-5.6,91.1,-6.8
NCC(c1ccccc1Cl)c1c[nH]c2ccccc12 (stereo unspecified),-3.5,-13.1,3.5,109.0,-3.0
O=C(Nc1ccc(Cl)c(Cl)c1)Oc1ccc(NC(=O)c2ccco2)cc1,71.7*,1.8,-3.0,111.4,-1.6
O=C(NC(=S)NNC(=O)c1ccccc1O)c1cccs1,90.2*,12.0,16.4,78.7,33.7
Cc1ccc(-c2csc(N3CCC[C@@H]3C(=O)NCCn3c(-c4ccncc4)nc4ccccc43)n2)cc1,19.9,-3.7,11.8,99.8,14.7
O=c1c2c(nc3cc(-c4ccc(F)cc4)[nH]n13)CCC2,-5.7,-8.8,2.5,97.2,6.3
Cc1nn(-c2ccccc2)c2sc(C(=O)O)cc12,-6.2,-0.6,26.6,139.9,-17.0
COc1ccc2nc(NC(=O)c3ccoc3C)sc2c1,65.8*,91.4*,8.5,100.6,-18.7
Cc1ccc(Sc2ccc([N+](=O)[O-])cc2[N+](=O)[O-])nc1,-16.8,-7.0,32.8,117.4,-20.7
CCCCn1c(NC(=O)C2CCCCC2)nc2ccccc21,96.6*,-2.3,2.8,97.2,0.9
COc1cccc(C2C3=C(N=c4s/c(=C\c5ccc(OCC(=O)O)cc5)c(=O)n42)c2ccccc2CC3)c1 (stereo unspecified),101.6*,13.4,17.9,128.6,-4.2
N/C(Cc1nc(-c2ccc(Br)cc2)cs1)=N\O,5.8,1.5,98.7*,100.4,-15.5
Cn1c(N=Nc2ccccc2)nc2ccccc21,47.3,71.6*,39.6,99.7,-13.3
CC1(C)OC(C(O)(c2ccccc2)c2ccccc2)[C@@H](C(O)(c2ccccc2)c2ccccc2)O1 (stereo partly specified),51.4*,2.3,3.2,95.1,-7.1
COc1cc(C(=O)NCC(c2ccccc2)N(C)C)ccc1OCc1c(C)noc1C (stereo unspecified),.,.,.,90.6,.
Cc1ccc(C(=O)O/N=C(\N)c2ccccn2)c(Cl)c1,15.9,75.9*,-3.9,102.0,16.1
CC(C)Cn1c(SCC(=O)N2CCOCC2)nc2ccccc2c1=O,.,.,.,115.9,.
CC(=O)NNC(=S)NC(=O)C(c1ccccc1)c1ccccc1,61.3*,-0.5,99.1*,80.5,-0.7
CC1CCc2c(sc3nc(C(C)(C)C)nc(N4CCN(C(=O)CCl)CC4)c23)C1 (stereo unspecified),69.7*,2.6,31.3,95.3,5.0
CC(NC(=O)CCCCCNC(=O)N1CCn2c1nc1ccccc12)c1ccccc1 (stereo unspecified),6.4,-15.6,26.9,89.8,3.0
S=C1NC[C@H](CC2CCCCC2)N1CCCCC1CCCCC1,76.2*,-2.6,-5.2,93.0,-16.1
Cc1c(C(=O)N/N=C/c2ccc(Cl)cc2)[nH]c2ccc(Cl)cc12,55.8*,-6.2,6.0,103.9,6.7
SMILES,SKKanGAS inh,Platelet DG rel,Calb FLC,Yeast superoxide,PolyA inhibitor
S=C(Nc1ccccc1)Nc1ccc(Cl)cn1,8.4,-7.6,-52.3,109.2,-8.6
COc1ccc(C(=O)O/N=C(/C)c2cccs2)cc1,47.7,58.6*,-27.8,105.2,-7.8
O=c1[nH]c(Sc2ccc([N+](=O)[O-])cc2[N+](=O)[O-])nc2ccccc12,8.3,2.2,3.3,118.9,-31.2
Clc1ccc(/C=C/c2nc3ccccc3[nH]2)cc1,16.7,78.0*,-3.8,87.2,-17.1
Cc1nc2c(-c3ccccc3)c[nH]n2c(=O)c1Cc1ccccc1,71.3*,-2.9,-3.9,123.5,16.1
CCCCC(=O)NC(=S)NNC(=O)c1ccc(Cl)cc1Cl,90.3*,4.1,-1.9,.,-7.1
Cc1c(C(=O)N2CCOCC2)c(S(=O)(=O)Nc2cccc(C#N)c2)c(C)n1C,0.3,-40.3,-1.5,91.5,7.1
COc1ccc(CNC(=O)c2c(C)oc3c2C(=O)c2ccccc2C3=O)cc1,86.8*,9.7,-14.7,128.1,-11.5
O=C(NC(NC(=S)Nc1cccc(Cl)c1)C(Cl)(Cl)Cl)OCc1ccccc1 (stereo unspecified),121.9*,-3.6,-18.1,106.0,-3.0
COc1cc(NS(=O)(=O)c2cc(C)ccc2OC)c(OC)cc1Cl,-3.9,4.0,-4.2,98.6,-2.2
CN(CC(=O)Nc1ccc(S(=O)(=O)N2CCOCC2)cc1)Cc1ccc(F)cc1,.,.,.,89.2,.
N#C/C(=C\c1ccc([N+](=O)[O-])o1)c1nc2ccccc2[nH]1,31.5,6.6,25.1,108.0,710.5*
COc1ccc(-c2cn[nH]c2-c2ccc(OCc3ccccc3)cc2O)cc1,74.8*,10.9,-6.7,119.9,-14.3
Cc1ccc(OCC(=O)Nc2ccc(S(=O)(=O)N3CCOCC3)cc2)c(Br)c1,-2.9,-16.0,27.2,107.8,-12.2
O=C(COc1ccccc1)N/N=C/c1ccc([N+](=O)[O-])o1,19.7,20.4,-15.9,143.6,-1.6
O=C(CNC(=O)c1ccc2c(c1)OCO2)N/N=C/c1cc(Br)ccc1O,60.7*,3.9,-0.1,119.8,11.6
COc1cc(C(=O)NC(=S)N(CCc2ccccc2)CCc2ccccc2)cc(OC)c1OC,90.0*,6.9,92.8*,107.9,-1.3
CCCCn1c(SCC(=O)Nc2cccc(OC)c2)nc2ccc(N3CCOCC3)cc2c1=O,26.0,13.5,96.3*,96.7,7.2
COc1ccccc1N(CC(=O)N/N=C(\C)c1ccc(F)cc1)S(=O)(=O)c1ccccc1,.,.,.,103.0,.
O=C1c2cccc3c([N+](=O)[O-])ccc(c23)C(=O)N1O,78.9*,-4.2,-3.2,82.5,10.3
O=C(c1cccs1)N1CCC(c2nc3c(nnn3Cc3ccccc3Cl)c(=O)[nH]2)CC1,51.7*,8.1,4.2,96.9,6.3
CCOc1ccc(-c2n[nH]c(C)c2-c2ccccc2OC)c(O)c1,5.3,.,-4.3,91.8,17.6
COc1ccc(NC2=Nc3ccccc3N3C2=Nc2c(c(C)nn2-c2ccc(C)cc2)C3c2cccnc2)cc1 (stereo unspecified),.,18.0,118.7*,106.8,.
O=C(N/N=C/c1cc(Br)c(Br)o1)c1ccc2c(c1)OCCO2,5.0,-7.1,84.8*,120.7,-10.5
CCCCc1c(C)nc2nc(SCc3ccc(Cl)cc3)[nH]n2c1=O,7.8,-1.3,15.8,98.3,3.8
